Out of some 350,000 compounds screened, about 2,400 (0.69%) were called active. The full list was thinned out, with actives kept by preference. Values without a mark were called inactive. Rule as the data show it: active = inhibition above about 41%; inconclusive = no clear call, values can overlap the other calls; inactive = below that.
Assay: blockers of LMP1-induced NF-kB reporter signal – cell-based, luminescence, single point, primary screen (AID 504558);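 also: 0% = neutral control wells and 100% = reference inhibitor control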
Conditions: LMP1-induced NF-kappaB luciferase reporter cells, at 12.5 µM, stronger effect = higher value

Compound	inhibition
CCN1C(=O)C(=Cc2c(C)n(CC(=O)NCC3CCCO3)c3ccccc23)C(=O)N(CC)C1=S (stereo not given)	0.11%
COc1ccc2c(c1)[C@]13CCCCC1C(C2)N(C)CC3 (stereo not given in full)	-1.94%
CCC(=O)OC(Cc1ccccc1)(c1ccccc1)C(C)CN(C)C (stereo not given)	0.604%
CCC/C(=N\O)c1c[nH]c2ccccc12	-1.7%
Cc1ccc(-c2nn(CCC#N)cc2C(=O)O)cc1C	-6.4%
CN1CCN(Cc2ccc(OC(F)(F)F)cc2)CC1	-6.99%
CCOc1ccc(-c2cc(C)[n+](CCN(CC)CC)c(-c3ccc(OCC)cc3)c2)cc1	34.1%
COc1cccc(-c2nc3ccc(N4CCN(C)CC4)cc3[nH]2)c1	55.9% (active)
O=C(NCC1=C(c2ccc3ccccc3c2)C[C@@H]2CC[C@H]1N2Cc1ccco1)c1cccs1	1.8%
C[C@]12CC[C@H](O)C[C@H]1CC[C@@H]1C2CC[C@]2(C)[C@@H](C3=CC(=O)OC3)[C@@H](O)C[C@]12O (stereo not given in full)	37%
CC(C)c1c(CN(C)C(C)Cc2ccccc2)n(C)n(-c2ccccc2)c1=O (stereo not given)	46.3% (active)
CCCC[N+]1(C)C2CC(OC(=O)C(CO)c3ccccc3)CC1C1OC12 (stereo not given)	-0.864%
CCC(C)(O)C(=O)OC1C(=O)OC2CC3C(C)=CC(=O)C(O)C3(C)C3C4(O)OCC23C1C(C)C4O (stereo not given)	93.7% (active)
CC=C(C)C(=O)OC1CCN2CC=C(COC(=O)C(O)(C(C)OC)C(C)(C)O)C12 (stereo not given)	-5.68%
CN(C)C(=O)Oc1ccc(NC(=O)N2CCOCC2)cc1	3.17%
CCOC(=O)CC(SP1(=S)OCC2(CCCCO2)C(C2CCCCO2)O1)C(=O)OCC (stereo not given)	-9.32%
COC1C(O)C(C)OC(OC2CCC3(C=O)C(CCC4C3CCC3(C)C(C5=CC(=O)OC5)CCC43O)C2)C1O (stereo not given)	89.7% (active)
c1cc2c(cc1[C@H]1OC[C@H]3[C@@H]1CO[C@@H]3c1ccc3c(c1)OCO3)OCO2	-19.4%
O=C(c1ccccc1)C(O)(CN1CCCCC1)c1ccccc1 (stereo not given)	10.5%
O=C1C2(Cl)C3(Cl)C4(Cl)C(Cl)(Cl)C5(Cl)C3(Cl)C1(Cl)C5(Cl)C24Cl (stereo not given)	6.24%
NCCc1c[nH]c2ccc(O)cc12	0.174%
CN(C)CCN(CC1CCCN(Cc2ccccc2F)C1)C(=O)Cc1ccc(F)c(F)c1 (stereo not given)	-8.27%
CC(=O)OC1C2(CC3N4C(=O)C5(CO)SSC4(CC31O)C(=O)N5C)OC(C)C(C)(C)C2=O (stereo not given)	86.8% (active)
CN1CCN(c2cc(N3CCNCC3)ccc2[N+](=O)[O-])CC1	-3.51%
Clc1cccc(Cl)c1Cl	-0.913%
